SMILES strings stand for the structures. In all, about 98,000 compounds went through this assay and about 4,900 (5%) were called active. This excerpt belongs to a sample that is enriched for actives. Values without a mark were called inactive. Cut-off read from the data, not from the text of the source: active = inhibition above about 30%; inactive = the rest.

A short description of the assay: growth inhibition of yeast control strain, primary screen, counter-screen for post-Golgi transport modulator project (AID 738). Conditions: efflux-deficient yeast background strain, growth absorbance A615, 16 h; at 10 µM; hits give high values. (In general: A counterscreen serves to expose hits that act by an unwanted route or on another target.)
Broadly, the inhibition is the change of the read-out against control, counted positive when it falls. As for `Cc1cc(C(=O)Nc2ccccc2N2CCOCC2)c2ccccc2n1`, the inhibition was 6.17%.

On to `COc1ccc(-c2cc(C(=O)n3cnc4ccccc43)c3ccccc3n2)cc1`, for which the inhibition is 15.1%.

With `O=C(CSc1nc2ccccc2o1)N1c2ccccc2Sc2ccc(Cl)cc21`, the inhibition was 17%.

For `Cc1ccc2c(c1)N(CC(=O)N1CCCc3ccccc31)C(=O)C(C)O2` (stereo not given), the inhibition was 5.45%.

`O=S(=O)(c1ccccc1)N(CC(O)CN1CCCCC1)c1ccccc1` (stereo not given): the inhibition was -1.97%.

For the molecule `COc1cccc(Oc2ccc(N)cc2)c1`, the inhibition was 34% (active).

In the case of `COc1cccc(-c2nc(S(=O)(=O)c3ccccc3)c(N3CCOCC3)o2)c1`, the inhibition was 15.6%.

Turning to `Cn1c(C(=O)NCCCN2CCCCC2)cc2sccc21`, the inhibition is 2.29%.

In the case of `CCOC(=O)C(=CNc1cccc(C)n1)C(=O)OCC`, the inhibition was -2.27%.

With `N#Cc1nc(COc2ccc(-c3ccccc3)cc2)oc1NCc1cccnc1`, the inhibition was 94.2% (active).

As for `Cc1cc(C)c2nc(NC(=O)c3ccc4c(c3)OCO4)sc2c1`, the inhibition is 21.3%.

For the molecule `C=CC[n+]1c(-c2ccc(C)cc2)csc1NNC(=O)Nc1ccccc1`, the inhibition was 40.7% (active).

Take `O=C(CN1CCN(c2nc(-c3ccccc3)cs2)CC1)NCc1ccc2c(c1)OCO2`: the inhibition is 44.6% (active).

As to `COc1cccc(C(=O)NNC(=O)c2ccccc2Br)c1`, the inhibition is 0%.

Turning to `Cc1csc(=NC(=O)c2ccccc2)n1CCO`, the inhibition is 7.5%.

Regarding `COC(=O)c1cc(NC(=O)C2C3C=CC(C3)C2C(=O)O)cc(C(=O)OC)c1` (stereo not given), the inhibition is 6.4%.

For the molecule `O=C(c1ccc(Cl)cc1)c1ccc(OCC(O)CN2CCCCC2)cc1` (stereo not given), the inhibition was 7.05%.

Consider `Cc1ccc(C(=O)c2c(NC(=O)c3ccccc3)sc(C)c2C)cc1`, for which the inhibition was 4.53%.

As for `Cc1ccc(-c2noc(CSc3nnc(-c4cccs4)n3C)n2)cc1`, the inhibition is 5.22%.

Take `CCC(c1nnnn1Cc1ccco1)N(CCc1ccccc1)Cc1cc2ccc(OC)cc2[nH]c1=O` (stereo not given): the inhibition was 5.86%.

For the molecule `CCOc1ccc(N=C2SC(C(=O)O)CC(=O)N2C)cc1` (stereo not given), the inhibition is -1.43%.

Regarding `Cc1cccc(N2CCN(C(=O)c3cnn4c(C(F)F)cc(-c5ccccc5)nc34)CC2)c1C`, the inhibition was 61.4% (active).

Regarding `CNC(=S)N1N=C(c2ccccc2)CC1c1ccc(Br)cc1` (stereo not given), the inhibition was 80.4% (active).

With `Cc1ccc(NC(=O)CN2CCc3ccccc3C2)cc1`, the inhibition was 8.09%.

As to `O=C(Nc1ccc(Cl)cc1)c1ccsn1`, the inhibition is 25.9%.

As to `Cc1ccc(SCC(=O)NC(=O)NCc2ccco2)c(C)c1`, the inhibition is 2.9%.

On to `Cc1cc(C)cc(NS(=O)(=O)c2ccc(Oc3ncc(C(F)(F)F)cc3Cl)cc2)c1`, for which the inhibition is 33% (active).

As for `COCCN(C(=O)c1ccco1)c1nnc(-c2ccc(OC)cc2)s1`, the inhibition is 10%.

For `O=C(Cc1ccc(F)cc1)NC1CCCC1`, the inhibition was 20.8%.

On to `COc1ccc(OC)c(NC(=O)CN2CCN(C(=O)c3ccco3)CC2)c1`, for which the inhibition was 12.4%.

Regarding `COc1ccc(N2CCN(Cc3ccc(Br)s3)CC2)cc1`, the inhibition is 1.68%.

In the case of `O=C(CCN1C(=O)c2ccncc2C1=O)Nc1ccc2c(c1)OCCO2`, the inhibition is 30.7% (active).

Consider `CCN(CC)c1ccc(NC(=O)c2ccc(Cl)nc2)cc1`, for which the inhibition was 17.1%.

For the molecule `CN1CC(c2ccccc2)C2(COc3ccccc3C2=O)C12C(=O)Nc1ccccc12` (stereo not given), the inhibition was 32.5% (active).

For the molecule `O=c1c2ccccc2c(-c2ccc(Br)cc2)nn1Cc1ccccc1`, the inhibition is 12%.

As to `O=C(Nc1ccccc1)OCc1cn(-c2ccc(Cl)cc2)nn1`, the inhibition is 17.4%.

`Cc1ccc(-c2ccnc3nc(Sc4ncc(C(F)(F)F)cc4Cl)nn23)cc1`: the inhibition is 36.2% (active).

With `CC(C)(C)c1cc2cccnc2n1Cc1cccc(F)c1`, the inhibition is -2.87%.

Regarding `CC(=O)N1Cc2ccccc2CC1C(=O)O` (stereo not given), the inhibition was -1.83%.

Regarding `O=C(COc1ccc(Cl)cc1)N1CCN(c2cccc(C(F)(F)F)c2)CC1`, the inhibition was 27.6%.

Consider `CNC(=O)CSc1nnnn1-c1ccc(C)cc1C`, for which the inhibition is 24.1%.

Take `COc1ccc(OCC(=O)N2CCN(C(=O)COc3ccccc3)CC2)cc1`: the inhibition is -2.43%.

Consider `Cc1nn2c(c1-c1ccccc1)N=C(c1ccco1)CC2c1ccccc1` (stereo not given), for which the inhibition is 32.2% (active).

For the molecule `CCn1c(SCC(=O)Nc2nc3ccc(OC)cc3s2)nnc1-c1ccoc1C`, the inhibition is 19.9%.

For `Cc1cc(C(=O)Nc2c(C)n(C)n(-c3ccccc3)c2=O)cs1`, the inhibition was 2.08%.

Take `COc1cccc(NC(=O)c2nn(C34CC5CC(CC(C5)C3)C4)cc2[N+](=O)[O-])c1`: the inhibition was 26.5%.

For the molecule `CC1C/C(=N/NC(=O)c2cccs2)CC(C)(C)C1` (stereo not given), the inhibition is 9.76%.

In the case of `CCOC(=O)/C(C#N)=C/c1ccc(OCC(=O)Nc2ccccc2)c(OC)c1`, the inhibition was 2.95%.

As to `Cc1nnc(SCC(=O)N/N=C/c2cn(-c3ccccc3)nc2-c2ccc(F)cc2)n1-c1ccccc1`, the inhibition was 4.61%.

Consider `Nc1ccc(Oc2ccc(Cl)cc2)cc1`, for which the inhibition was 10%.

In the case of `COc1ccc(/C=C2/S/C(=N/N=C3\CC4CCC3(C)C4(C)C)NC2=O)cc1` (stereo not given), the inhibition is -0.57%.

Take `COC(=O)CN(C(=S)Nc1ccc(Cl)cc1)C1CC(=O)N(c2ccc(OC)cc2)C1=O` (stereo not given): the inhibition was 7.41%.

In the case of `COc1ccccc1N(C)S(=O)(=O)c1ccc(C(=O)N2CCC(C(N)=O)CC2)cc1`, the inhibition is 1.96%.

As to `CCN(CC)S(=O)(=O)c1cc([N+](=O)[O-])ccc1NNC(=O)Nc1ccccc1`, the inhibition is 5.17%.

As to `CCOC(=O)c1[nH]c2ccc(OC)cc2c1NC(=O)CCN1CCN(Cc2ccccc2)CC1`, the inhibition was 1.92%.

For the molecule `Cc1noc(C)c1CSCC(=O)Nc1nc2ccc(Oc3ccccc3)cc2s1`, the inhibition was 56.3% (active).

As for `CCS(=O)(=O)n1nc(-c2ccccc2)nc1SCc1ccccc1`, the inhibition is 31.2% (active).

As for `Cc1cc(C)n2nc(C(=O)NC(C)(C)C)nc2n1`, the inhibition is 4.47%.

As for `COc1ccc(COC(=O)c2n[nH]c3ccccc23)cc1F`, the inhibition was 37.5% (active).

Turning to `Cc1ccccc1OCC(=O)NCC(=O)OCC(=O)c1ccc2ccccc2c1`, the inhibition is 6.76%.

Regarding `COc1ccc(NC(C)=O)cc1NC(=O)CN1CCN(C2c3ccccc3-c3ccccc32)CC1`, the inhibition was 89.2% (active).

With `CNS(=O)(=O)c1cnccc1N1CCN(c2cccc(C)c2)CC1`, the inhibition is 1.59%.

With `CCCc1ccc(OCC(=O)NNC(=S)NC(=O)c2ccco2)cc1`, the inhibition was 33.4% (active).

For the molecule `Cc1ccc(-c2noc(CC(c3ccccc3)c3ccccc3)n2)cc1`, the inhibition is 3.45%.

As to `CS(=O)(=O)NCc1ccc(C(=O)NCc2ccccc2)cc1`, the inhibition was 8.59%.

Take `Cn1nc(-c2ccccc2)c(-c2nc(-c3ccc(Cl)cc3)no2)c1Cl`: the inhibition is -5.95%.

Take `COc1ccc2[nH]cc(/C=C(/C#N)S(=O)(=O)c3ccccc3)c2c1`: the inhibition is 36.8% (active).

Take `COc1ccc(NC(=S)N2N=CCC2c2ccccc2)cc1` (stereo not given): the inhibition was 10.8%.

In the case of `CCOc1ccc2[nH]c(=O)c(CN(Cc3nnnn3Cc3ccccc3)CC3CCCO3)cc2c1` (stereo not given), the inhibition was 0.14%.

With `OC(COc1ccc2ccccc2c1)CN1CCOCC1` (stereo not given), the inhibition was 15.5%.

On to `COc1ccc(NC(=O)Nc2ccc3nsnc3c2)cc1`, for which the inhibition was -5.25%.

In the case of `CCC(=O)NC(NCC1CCCO1)C(Cl)(Cl)Cl` (stereo not given), the inhibition was -2.21%.

For the molecule `Cn1c(=O)n(C)c2cc(C(=O)Nc3ccc4c(c3)OCO4)ccc21`, the inhibition is 1.14%.

For the molecule `Cc1sc(NC(=O)C2C3CCC(O3)C2C(=O)O)c(C(=O)OC(C)C)c1-c1ccc(Cl)cc1` (stereo not given), the inhibition is 16.9%.

Consider `CCOC(=O)CCP(=O)(O)C(O)(c1ccccc1)c1ccccc1`, for which the inhibition was 2.13%.

Take `Cc1ccsc1-c1nc(CSCC(=O)NCCN2CCCC2)c(C)o1`: the inhibition was 34.5% (active).

As for `CCOC(=O)c1[nH]c2ccccc2c1N=C(C)N(CC)CC`, the inhibition is -8.42%.

In the case of `COc1ccc2c(c1)SC(C)CC2=O` (stereo not given), the inhibition is -5.53%.

`O=C(Nc1cc(-c2nn(CC(=O)N3CCCCC3)c(=O)c3ccccc23)ccc1N1CCOCC1)c1ccc(Cl)cc1`: the inhibition is 0.85%.

As for `Cn1cc(S(=O)(=O)N2CCN(c3ccc(F)cc3)CC2)c(=O)n(C)c1=O`, the inhibition was 3.87%.

Regarding `COc1ccc2nc(N3CCCC(O)C3)c(C#N)cc2c1` (stereo not given), the inhibition was 6.9%.

For the molecule `CC(NCCO)C(=O)C12CC3CC(CC(C3)C1)C2` (stereo not given), the inhibition is -1.14%.

Take `COc1ccc(Oc2coc3cc(OC(=O)c4cncc(Br)c4)ccc3c2=O)cc1`: the inhibition was -3.94%.

On to `Brc1ccc(C2=CC(c3ccco3)n3ncnc3N2)cc1` (stereo not given), for which the inhibition was 19.2%.

Consider `OC(COc1cccc2ccccc12)CN1CCN(c2ccccn2)CC1` (stereo not given), for which the inhibition is -6.3%.

Consider `O=C(NCN1CCN(CCO)CC1)c1cnccn1`, for which the inhibition was -5.66%.

On to `CCOc1ccccc1NC(=O)Nc1cc(OC)ccc1OC`, for which the inhibition is 14.3%.

On to `COc1ccc(NC(=O)COC(=O)Cn2c(C)nc3ccccc32)cc1OC`, for which the inhibition was 1.03%.

As to `O=C(NC1CCN(Cc2ccccc2)CC1)c1ccccc1F`, the inhibition is 6.56%.

With `COc1cc(/C=N/O)cc(Br)c1OCc1cccc(Cl)c1`, the inhibition was 68% (active).

Take `CC(C)C(=O)OCC(=O)Nc1ccc2c(c1)CCC2`: the inhibition was 3.52%.

For `CC(C)(C)c1nc(NCC2CCCO2)c2nnn(Cc3ccccc3)c2n1` (stereo not given), the inhibition is 12.5%.

For the molecule `O=C(NCCc1ccccn1)c1cc(C(=O)C2CCCCC2)c[nH]1`, the inhibition was -1.83%.

As for `Cc1ccc(N(NC(=O)C(C)(C)O)C(=O)c2ccccc2)cc1C`, the inhibition is 0.77%.

On to `CC(C)C(c1nnnn1Cc1ccccc1)N1CCC(C(N)=O)CC1` (stereo not given), for which the inhibition was -0.16%.
